Source: PubChem BioAssay AID1159580 (chemical genetic matrix, 2015)
Several values for one entry are separate records, joined by “and”; a condition that tells them apart may be missing. Equal entries are not always repeated. The campaign covered roughly 5,500 compounds. About 2,000 (36%) were called active. Roughly 18% stayed inconclusive and do not appear here. Rule as the data show it: active = normalized growth mostly below about 0.91 (no sharp cut-off); inconclusive = no clear call, values can overlap the other calls; inactive = mostly above about 0.92. The list shows a part of the results.

Experiment: chemical genetic growth profiling, strain panel (AID 1159580);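 also: tested at 20 µM; growth read once vehicle control cultures reached saturation at 30 °C; 1 = growth at the plate median or of vehicle wells; lower values mean less growth of the strain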
Details: S. cerevisiae deletion strains, growth OD

Measured: normalized growth

O=C1O[C@@H](CO)[C@H](O)[C@@H](O)[C@@H]1O
inactive: locus YAL021C, strain ccr4, stronger effect = lower value 0.997 | locus YAL026C, strain drs2, stronger effect = lower value 1.03 | locus YAL030W, strain snc1, stronger effect = lower value 1.01 | locus YBL061C, strain skt5, stronger effect = lower value 1.03 | locus YBR009C, strain hhf1, stronger effect = lower value 1.01 | locus YBR021W, strain FUR4, stronger effect = lower value 0.999 | locus YBR023C, strain chs3, stronger effect = lower value 1.02 | locus YBR171W, strain sec66, stronger effect = lower value 1.03 | locus YBR229C, strain ROT2, stronger effect = lower value 1 | locus YBR231C, strain swc5, stronger effect = lower value 1.08 | locus YBR279W, strain paf1, stronger effect = lower value 1.01 | locus YCL011C, strain gbp2, stronger effect = lower value 1.02 | locus YCL016C, strain dcc1, stronger effect = lower value 1.01 | locus YCL029C, strain bik1, stronger effect = lower value 0.99 | locus YCL061C, strain MRC1, stronger effect = lower value 1.01 | locus YCL069W, strain vba3, stronger effect = lower value 1.03 | locus YCR088W, strain abp1, stronger effect = lower value 1.02 | locus YDL005C, strain med2, stronger effect = lower value 1.03 | locus YDL035C, strain GPR1, stronger effect = lower value 1.01 | locus YDL040C, strain nat1, stronger effect = lower value 1.03 | locus YDL074C, strain BRE1, stronger effect = lower value 0.974 | locus YDL101C, strain DUN1, stronger effect = lower value 1.01 | locus YDL134C, strain PPH21, stronger effect = lower value 1.01 | locus YDL185W, strain tfp1, stronger effect = lower value 1 | locus YDL192W, strain arf1, stronger effect = lower value 1.01 | locus YDR001C, strain nth1, stronger effect = lower value 1.03 | locus YDR069C, strain doa4, stronger effect = lower value 1.02 | locus YDR101C, strain arx1, stronger effect = lower value 0.946 | locus YDR137W, strain rgp1, stronger effect = lower value 1.04 | locus YDR150W, strain NUM1, stronger effect = lower value 1 | locus YDR159W, strain sac3, stronger effect = lower value 1 | locus YDR162C, strain NBP2, stronger effect = lower value 1.02 | locus YDR195W, strain ref2 0.99 | locus YDR297W, strain sur2, stronger effect = lower value 1.02 | locus YDR318W, strain mcm21, stronger effect = lower value 1.01 | locus YDR334W, strain swr1, stronger effect = lower value 1.03 | locus YDR335W, strain msn5, stronger effect = lower value 1.01 | locus YDR388W, stronger effect = lower value 1.01 | locus YDR392W, strain spt3, stronger effect = lower value 1.06 | locus YDR502C, strain sam2, stronger effect = lower value 1 | locus YEL003W, strain gim4, stronger effect = lower value 1.02 | locus YEL037C, strain rad23, stronger effect = lower value 1.01 | locus YEL061C, strain CIN8 (second series), stronger effect = lower value 1.03 | locus YEL061C, strain CIN8, stronger effect = lower value 1 | locus YER015W, strain faa2, stronger effect = lower value 1.02 | locus YER016W, strain bim1, stronger effect = lower value 1.03 | locus YER110C, stronger effect = lower value 1.01 | locus YER111C, strain swi4, stronger effect = lower value 1.01 | locus YER155C, strain BEM2 (second series), stronger effect = lower value 1.06 | locus YER155C, strain BEM2, stronger effect = lower value 1.01 | locus YER167W, strain BCK2, stronger effect = lower value 1.01 | locus YFR010W, strain ubp6, stronger effect = lower value 1.01 | locus YGL078C, strain dbp3, stronger effect = lower value 1.01 | locus YGL086W, strain mad1, stronger effect = lower value 0.983 | locus YGL167C, strain pmr1, stronger effect = lower value 1.02 | locus YGL173C, strain kem1, stronger effect = lower value 1.05 | locus YGL227W, strain vid30, stronger effect = lower value 1.03 | locus YGL240W, strain doc1, stronger effect = lower value 1.04 | locus YGL248W, strain PDE1, stronger effect = lower value 0.996 | locus YGL253W, strain hxk2, stronger effect = lower value 1.03 | locus YGR135W, strain pre9, stronger effect = lower value 1.05 | locus YGR229C, strain SMI1, stronger effect = lower value 0.997 | locus YGR252W, strain gcn5, stronger effect = lower value 1.06 | locus YHR013C, strain ard1, stronger effect = lower value 1.08 | locus YHR027C, strain rpn1, stronger effect = lower value 1.02 | locus YHR030C, strain SLT2, stronger effect = lower value 1 and 0.985 | locus YHR079C, strain IRE1 (second series), stronger effect = lower value 1 | locus YHR079C, strain IRE1, stronger effect = lower value 0.979 | locus YHR094C, strain hxt1, stronger effect = lower value 1.01 | locus YHR129C, strain ARP1, stronger effect = lower value 1.02 | locus YHR142W, strain chs7, stronger effect = lower value 1.02 | locus YHR200W, strain rpn10, stronger effect = lower value 0.998 | locus YIL066C, strain RNR3, stronger effect = lower value 1 | locus YIL073C, strain SPO22, stronger effect = lower value 1.05 | locus YIL125W, strain kgd1, stronger effect = lower value 0.999 | locus YIR030C, strain dcg1, stronger effect = lower value 1 | locus YJL092W, strain hpr5, stronger effect = lower value 1.01 | locus YJL095W, strain BCK1 (second series), stronger effect = lower value 1.02 | locus YJL095W, strain BCK1, stronger effect = lower value 1 and 0.979 | locus YJL115W, strain asf1, stronger effect = lower value 1.02 | locus YJL129C, strain trk1, stronger effect = lower value 1.02 | locus YJL134W, strain LCB3, stronger effect = lower value 1.01 | locus YJL154C, strain vps35, stronger effect = lower value 1.02 | locus YJL164C, strain tpk1, stronger effect = lower value 1.01 | locus YJL166W, strain qcr8, stronger effect = lower value 1.02 | locus YJL168C, strain set2, stronger effect = lower value 0.997 | locus YJL187C, strain SWE1 (second series), stronger effect = lower value 0.989 | locus YJL187C, strain SWE1, stronger effect = lower value 1.02 | locus YJR043C, strain POL32, stronger effect = lower value 0.99
